# MCF10A rerep = A quantitative high throughput screen for small molecules that induce DNA re-replication in MCF 10a normal breast cells. MCF 10A DNA re-replication, Hoechst nuclear intensity, 48 h. Potency, µM (top dose mostly 46.1 µM), for inactives: at the top dose activity, positive = re-replication, usual class: activators. actives 2.9% (n = 350,000). AID 624296, 2012; also: % of control where 0% means no effect; nearly all actives have a fitted effect of over 50% in size
# SW480 rerep = A quantitative high throughput screen for small molecules that induce DNA re-replication in SW480 colon adenocarcinoma cells; SW480 DNA re-replication, Hoechst DNA content imaging, 48 h; Potency, µM (doses to about 46.1 µM), for the others: at the highest dose re-replication activation, hits mostly activators; actives 1.8% (n = 340,000); also: % of control where 0% means no effect; nearly all actives have a fitted effect of over 55% in size
#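 Image-based read-out: total Hoechst fluorescence of nuclei (405 nm excitation, 500-530 nm emission), with hits raising the fraction of high-intensity nuclei. SW480 colon cells incubated 48 hr with compounds at 37 C.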
# RORg inh = qHTS for inhibitors of ROR gamma transcriptional activity. Drosophila S2 Gal4-RORgamma UAS-luciferase reporter, 20 h. Potency, µM (doses to about 53.6 µM), for the others: at the highest dose activity change, negative = inhibition, actives largely listed as inhibitors. actives 5.4% (n = 310,000). AID 2551, 2010; also: % is scaled to controls: 0 for no effect and ±100 for the full control effect; nearly all actives have a fitted effect of over 60% in size
# Target sequence (P51450 whole entry, looked up, the tested form may be a part): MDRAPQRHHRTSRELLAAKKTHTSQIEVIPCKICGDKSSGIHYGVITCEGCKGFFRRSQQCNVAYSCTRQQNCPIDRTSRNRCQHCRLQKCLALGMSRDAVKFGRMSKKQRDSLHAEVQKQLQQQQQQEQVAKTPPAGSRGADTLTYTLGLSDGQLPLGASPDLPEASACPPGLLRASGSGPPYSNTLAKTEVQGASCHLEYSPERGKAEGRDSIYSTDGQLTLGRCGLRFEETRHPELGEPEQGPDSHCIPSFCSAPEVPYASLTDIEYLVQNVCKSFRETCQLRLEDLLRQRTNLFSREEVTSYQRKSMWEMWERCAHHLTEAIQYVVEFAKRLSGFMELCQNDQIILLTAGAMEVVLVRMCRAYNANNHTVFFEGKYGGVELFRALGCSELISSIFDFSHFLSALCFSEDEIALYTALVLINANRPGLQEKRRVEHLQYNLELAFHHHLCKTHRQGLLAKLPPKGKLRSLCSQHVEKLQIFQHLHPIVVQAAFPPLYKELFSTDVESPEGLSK
#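 Luciferase reporter read in Schneider cells carrying Gal4-RORγ (mouse) and UAS-Photinus luciferase; cells given compound 1 h before 700 uM copper sulfate induction, then incubated 20 h at ambient temperature.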
# Gal4-VP16 FLuc = VP16 counterscreen qHTS for inhibitors of ROR gamma transcriptional activity; Drosophila S2 Gal4-VP16 UAS-luciferase, luminescence, 20 h; Potency, µM (highest dose often 53.6 µM), for the others: at the top dose activity, negative = inhibition, usual class: inhibitors; actives 3.5% (n = 310,000); AID 2546, 2010;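 also: Gal4-VP16 expression switched on by copper sulfate through the metallothionein promoter; % is scaled to controls: 0 for no effect and ±100 for the full control effect; nearly all actives have a fitted effect of over 50% in size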
# KB-V1 MDR tox = qHTS assay for MDR1-selective chemotherapeutics: Primary screen using the drug-selected MDR subline cells KB-V1 | KB-V1 MDR cells viability, CellTiter-Glo, 72 h | Potency, µM (doses to about 46.1 µM), usual class: cytotoxic | actives 3.4% (n = 400,000); also: % is scaled to controls: 0 for no effect and ±100 for the full control effect; nearly all actives have a fitted effect of over 60% in size
#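 Cytotoxicity via CellTiter-Glo luminescence after 72 h compound exposure at 37 degrees C. Cells: drug-selected KB-V1 line, DMEM phenol-red free plus 10% FBS. Compounds tested at multiple concentrations; normalized data fitted to concentration-effect curves.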
# KB-3-1 tox = qHTS assay for MDR1-selective chemotherapeutics: Primary screen using the parental adenocarcinoma cell KB-3-1; KB-3-1 viability, CellTiter-Glo ATP luminescence, 72 h; Potency, µM (doses to about 46.1 µM), hits mostly cytotoxic; actives 1.4% (n = 400,000); AID 1347075, 2019; also: % is scaled to controls: 0 for no effect and ±100 for the full control effect; nearly all actives have a fitted effect of over 60% in size
#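 Multi-concentration cytotoxicity screen in KB-3-1 cells grown in DMEM lacking phenol red with 10% FBS. After 72 h at 37 °C with compound, ATP-dependent luminescence was recorded.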
# Numbers without * were called inactive; i = inactive; ? = inconclusive; . = no result shown; [ ] = another dose, or the depositor's remark. This is a sample that favours compounds with a hit; in the whole collection about 10% have one here. Calls follow the shape of the dose curve; as a rule, active = well fitted curve in the direction sought with a large enough effect; inconclusive = small, poorly fitted or top-dose-only effect, or another doubt; inactive = no such curve, though single readings can be large; an effect the other way counts as inactive or inconclusive. Potency is read from the fitted curve at half-maximal effect.
SMILES,MCF10A rerep,SW480 rerep,RORg inh,Gal4-VP16 FLuc,KB-V1 MDR tox,KB-3-1 tox
Cc1ccc(-c2cnc3n2CCCCC3)cc1,16%,0%,3.5µM*,-15%,i,i
Cc1cc(-c2n[nH]c(=S)n2/N=C/c2cccc(O)c2)n[nH]1,8%,11%,3%,0%,i,i
O=C(NNS(=O)(=O)c1ccccc1[N+](=O)[O-])c1ccccc1[N+](=O)[O-],-14%,0.52µM*,-27%,-13%,i,i
CCC(CO)Nc1ncnc2c1cnn2-c1ccc(C)cc1 (stereo not given),.,.,.,.,?,i
CC(=O)NC(c1ccccc1)c1nc(-c2cccc(C(F)(F)F)c2)cs1 (stereo not given),.,.,.,.,i,i
Clc1nc2ccccc2nc1Cl,.,.,2%,-6%,.,.
Nc1ccccc1Nc1ccccc1,?,?,13µM*,-12%,?,i
CCOCCc1nn2c(=O)cc(COC(=O)c3ccccc3NC(=O)c3ccccc3F)nc2s1,.,.,.,.,i,i
NC(N)=Nc1ccc(/C=C2\C=Cc3ccccc32)cc1,.,.,.,.,i,i
CC1=C(C(=O)OC2CCCC2)C(c2cccc(Cl)c2Cl)CC(=O)N1 (stereo not given),.,.,.,.,?,i
S=C(Nc1ccc(Br)cc1)NC1CCCC1,-1%,-1%,6.3µM*,10µM*,i,i
COc1ccc(CCN2C(=O)C3C4C=CC(C5CC45)C3C2=O)cc1OC (stereo not given),-1%,-4%,3%,1%,?,i
COc1cccc(-c2cc(C(F)(F)F)nc(N3CCN(c4ccccc4)CC3)n2)c1,?,-2%,-3%,-4%,16µM*,?
Cc1ccc2oc(=O)c(/C=C(\O)c3ccco3)nc2c1,?,-6%,10µM*,?,i,i
Cc1ccc(NC2=Nc3ccccc3CC2)cc1,?,-4%,11µM*,?,i,i
COCC(=O)N(Cc1nc2ccccc2c(=O)[nH]1)Cc1cccs1,16%,1%,?,-1%[0.365 µM],i,i
COc1ccc(NC(=O)Cc2ccc(C)c(C)c2)cc1S(=O)(=O)N1CCCCC1,0%,-5%,.,.,9.2µM*,?
O=C(/C=C/c1ccccc1)NC(=S)Nc1ccccc1C(=O)NC1CCCCC1,14%,13%,11µM*,?,?,i
O=[N+]([O-])c1ccc(Cl)cc1N/N=C/c1ccncc1,14%,-2%,-17%,0%,i,i
Cc1ccc(-c2nc(C3CCN(S(=O)(=O)c4ccc(C(F)(F)F)cc4)CC3)no2)cc1,2%,-1%,22%,-11%,i,i
O=C(NC(=S)Nc1ccccc1Br)c1ccc2c(c1)OCO2,-3%,-11%,4.5µM*,8.9µM*,.,.
COc1ccc(-c2nc(=S)c3ccc4ccccc4c3[nH]2)cc1,16%,-5%,5.6µM*,?,i,i
CCOC(=O)c1cc2c(=O)n3ccccc3nc2n(CCOC)c1=NC(=O)c1c(-c2c(F)cccc2Cl)noc1C,18µM*,?,1%,-15%,?,?
Cc1cc(C)cc(NC(=O)C(=O)NCC(c2ccc3c(c2)OCO3)N2CCN(C)CC2)c1 (stereo not given),.,.,.,.,i,i
CCOc1ccc(N(CC(=O)NCc2ccc(F)cc2)C(=O)c2ccco2)cc1,8%,-2%,8%,0%,16µM*,i
SMILES,MCF10A rerep,SW480 rerep,RORg inh,Gal4-VP16 FLuc,KB-V1 MDR tox,KB-3-1 tox
Cc1cc(NC(=O)c2ccc3c(c2)N(Cc2cccc(Cl)c2)C(=O)c2ccccc2S3(=O)=O)ccc1Br,.,.,.,.,i,i
O=C(NC(=S)Nc1ccc2c(c1)OCO2)c1ccccc1,29%,1%[9.22 µM],4.5µM*,?,i,i
C[C@@H]1OC(Oc2ccccc2-c2cc(=O)c3c(O)cc(O)c([C@@H]4O[C@H](CO)[C@@H](O)[C@H](O)[C@H]4O)c3o2)[C@H](O)[C@H](O)[C@H]1O (stereo not given in full),.,.,-17%,-4%,.,.
COc1cc(C2Nc3ccccc3C(=O)N2c2ccccc2)c(Br)cc1OCC(=O)O (stereo not given),-6%,23µM*,24%,-6%,i,i
C/C(=N/NC(=O)c1ccc(Cl)s1)c1ccc(NC(=O)COc2ccc(Cl)cc2)cc1,?,?,?,-3%,?,?
COC(=O)C(NNc1ccccc1)(NC(=O)c1ccc(F)cc1)C(F)(F)F (stereo not given),1%,1%,3%,-12%,23µM*,?
O=C1CCC(c2ccc3c(c2)CCC3)=NN1,-13%,-4%,25%,1%,i,1.2µM*
Cc1cc(C(=O)COC(=O)c2ccc(O)cc2)c(C)n1CC1CCCO1 (stereo not given),2%,0%,7.1µM*,-21%,?,i
O=C(Cc1ccccc1)Nc1cccc(C(=O)O)c1O,20%,-118%,-31%,10µM*,i,i
COc1ccc(-n2c(=O)c(-c3cn(C)c4ccccc34)nc3cnc(N4CCOCC4)nc32)cc1,.,.,-1%,-18%,.,.
Cc1ccccc1NC(=S)NC(NC(=O)c1ccccc1C)C(Cl)(Cl)Cl (stereo not given),8%,4%,?,?,i,i
CCn1cc(C(=O)O)c(=O)c2cc(F)c(N3CCN(C(=S)NC(=O)c4c(OC)cccc4OC)CC3)cc21,-10%,-43%,4%,-7%,i,i
Cc1ccc(C)c(S(=O)(=O)N2CCN(C(=O)CSC(=S)N3CCCC3)CC2)c1,11%,-12%,.,.,?,i
CCOC(=O)N1CCN(C(=O)/C(=C/c2ccc(Br)cc2)NC(=O)c2ccc(OC)cc2)CC1,3%,-4%,40%,6%,18µM*,i
O=C(O)CCN1C(=O)c2ccc(NC(=O)c3cccs3)cc2C1=O,21µM*,11%,9%,-5%,i,i
Cc1nc(=O)c(-c2ccccc2)c(C)n1-c1ccccc1,0%,1%,.,.,i,i
Cc1c(Cl)cccc1NC(=S)NCc1ccccc1Cl,?,-1%,1.1µM*,1.6µM*,?,?

# From PubChem
